Giardia FBPA inh – blocks Giardia fructose-bisphosphate aldolase activity; A8B2U2; purified Giardia FBPA; AID 2451; hit rate 0.71% among 290,000; Potency, µM (top dose mostly 59.6 µM), without a hit: at the top dose activity, negative = inhibition, most hits filed as inhibitors; further: potency means the concentration at half of the fitted maximal effect; on the % scale 0 is the no-effect control and ±100 the full control effect; nearly all actives have a fitted effect of over 55% in size
Target sequence (A8B2U2 whole entry, looked up): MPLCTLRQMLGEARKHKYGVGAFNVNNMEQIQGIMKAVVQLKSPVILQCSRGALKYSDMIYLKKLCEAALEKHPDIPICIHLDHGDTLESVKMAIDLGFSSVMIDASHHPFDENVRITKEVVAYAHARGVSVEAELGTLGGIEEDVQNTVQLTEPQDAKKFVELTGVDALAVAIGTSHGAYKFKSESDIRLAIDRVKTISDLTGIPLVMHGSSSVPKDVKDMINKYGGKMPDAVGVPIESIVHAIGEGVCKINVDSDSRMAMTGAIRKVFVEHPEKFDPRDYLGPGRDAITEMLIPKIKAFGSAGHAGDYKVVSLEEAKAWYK
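Giardia FBPA (40 nM reagent) was preincubated 10 min at RT with compound (up to 57.5 uM final), then substrate plus GAPDH/TPI/NAD/arsenate coupling system with diaphorase/resazurin was added; resorufin fluorescence (525/598 nm) was read after 20 min.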
LmPK inhibitor – blocks Leishmania mexicana pyruvate kinase activity. hit rate 0.37% among 290,000. purified LmPK, Kinase-Glo ATP luminescence, 1 h. Q27686. Potency, µM (highest dose often 57.5 µM), inactives show at the highest dose activity change, negative = inhibition, usual class: inhibitors. AID 1721; further: potency means the concentration at half of the fitted maximal effect; on the % scale 0 is the no-effect control and ±100 the full control effect
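Purified LmPK (0.1 nM) with 0.5 mM PEP and 0.1 mM ADP in imidazole buffer pH 7.2 with MgCl2/KCl, 1 h at room temperature. ATP formed was read by luciferase luminescence and normalized to no-enzyme and uninhibited controls.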
Cycloheximide cs – counter-screen for Shiga toxin inhibitors: cycloheximide protein synthesis inhibition; max response, %; hit rate 12% among 300,000; cell reporter, cycloheximide protein synthesis inhibition counterscreen; in the data active means max response mostly above about 13%, no sharp cut-off; inactive means mostly below about 14%; further: read at 38.3 µM for the half of the compounds with a filed dose; 0% is about no effect
Shiga inhibitor – Shiga toxin inhibition; Vero cells, Shiga toxin protein synthesis inhibition reporter; hit rate 9.2% among 290,000; AID 2315; inhibition, % at 38.7 µM; in the data active means inhibition mostly above about 28%, no sharp cut-off; inactive means mostly below about 43%; further: 0% is about no effect
Sm TGR inh – blocks Schistosoma mansoni thioredoxin glutathione reductase; purified TGR, DTNB reduction, TNB absorbance 405 nm; hit rate 3% among 360,000; Potency, µM (series often up to 114 µM), inactives show top-dose activity change, negative = inhibition, most hits filed as inhibitors; AID 485364; further: potency means the concentration at half of the fitted maximal effect; on the % scale 0 is the no-effect control and ±100 the full control effect; nearly all actives have a fitted effect of over 60% in size
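Kinetic colorimetric format: TGR-catalysed, NADPH-driven DTNB reduction monitored via TNB absorbance. Enzyme dispensed at 20 nM; compound exposure 15 min at room temperature before reaction start.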
TbPYK inhibitor – blocks Trypanosoma brucei pyruvate kinase | hit rate 0.12% among 410,000 | TbPYK enzyme, Kinase-Glo Plus ATP luminescence, 45 min | Potency, µM (top dose mostly 76.8 µM), for the others: at the highest dose activity, negative = inhibition, actives largely listed as inhibitors | AID 624173; further: potency means the concentration at half of the fitted maximal effect; on the % scale 0 is the no-effect control and ±100 the full control effect; nearly all actives have a fitted effect of over 50% in size
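ADP (130 uM final) triggers the TbPYK reaction after compound addition; incubation is 45 min at room temperature. Kinase-Glo Plus is then added and luminescence imaged. Normalized data are fitted to concentration-effect curves.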
The depositor's hits bear a star; [ ] = another dose, or the depositor's remark. Many of the other results were omitted from the sample, so hits are more common in it than they were. Unless noted, the call rests on the fitted dose curve; in most records, active means well fitted curve in the direction sought with a large enough effect; inconclusive means small, poorly fitted or top-dose-only effect, or another doubt; inactive means no such curve, though single readings can be large; an effect the other way counts as inactive or inconclusive.

`COc1cc(C2C3=C(CCCC3=O)Nc3c2c(C)nn3-c2cccc(C)c2)cc(OC)c1O` (stereo not drawn) gave Giardia FBPA inh inconclusive, LmPK inhibitor 0.3%, Cycloheximide cs 10.5, Shiga inhibitor 15.8, Sm TGR inh 39.8µM* and TbPYK inhibitor -6.5%.
`CSc1cccc(NC(=O)c2ccccn2)c1` gave Giardia FBPA inh 0.7%, LmPK inhibitor -24.4%, Cycloheximide cs 37.5*, Shiga inhibitor 103.2* and Sm TGR inh 2.4%.
Screening CC(=O)Nc1ccc(/C(C)=N/NS(=O)(=O)c2ccccc2)cc1 returned Giardia FBPA inh 2.4%, LmPK inhibitor -6.7%, Cycloheximide cs 22.7*, Shiga inhibitor 6.7, Sm TGR inh 2.2% and TbPYK inhibitor -9.6%.
For O=C(CN1C(=O)C2(SCC(=O)N2c2cccc(Cl)c2)c2ccccc21)NC1CCCCC1 (stereo not drawn) the results were Sm TGR inh 2.8% and TbPYK inhibitor -0.7%.
Cc1ccc(NC(=O)C(=O)NCC(c2cccnc2)N2CCN(Cc3ccccc3)CC2)cc1C (stereo not drawn) was read as Sm TGR inh 4.4% and TbPYK inhibitor -2.5%.
For O=C(CS(=O)(=O)c1ccc(F)cc1)Nc1nccs1 the results were Sm TGR inh 1.1% and TbPYK inhibitor -1.6%.
Screening Cn1nc(-c2ccccc2)cc1NC(=O)Nc1ccc(C(C)(C)C)cc1 returned Giardia FBPA inh -10.8%, LmPK inhibitor 1.5%, Cycloheximide cs 1.7, Shiga inhibitor 17.5, Sm TGR inh -0.8% and TbPYK inhibitor 4.0%.
For Cc1sc(NC(=O)C2CCCO2)c(C(N)=O)c1C (stereo not drawn) the results were Giardia FBPA inh 0.8%, LmPK inhibitor -1.4%, Cycloheximide cs 14.6, Shiga inhibitor -21.8, Sm TGR inh -9.2% and TbPYK inhibitor -16.1%.
Screening COC(=O)C(C)Oc1ccc2c(c1)O/C(=C\c1ccco1)C2=O (stereo not drawn) returned Giardia FBPA inh 3.8%, LmPK inhibitor -1.2%, Cycloheximide cs 36.7*, Shiga inhibitor 71.1*, Sm TGR inh 20µM* and TbPYK inhibitor 6.9%.
CCN1CCN(c2cc(C)c3cc(NC(=O)c4cc(OC)cc(OC)c4)ccc3n2)CC1 was read as Giardia FBPA inh 0.8%, LmPK inhibitor 4.4%, Cycloheximide cs 18.5*, Shiga inhibitor 63.6*, Sm TGR inh 2.5% and TbPYK inhibitor 3.3%.
COc1ccc(-c2nc3c(c4c2C[C@H](c2ccccc2)OC4)CN(S(=O)(=O)c2ccc(NC(C)=O)cc2)CC3)c(C)c1 was read as Giardia FBPA inh 6.6%[12.9 µM] and LmPK inhibitor 0.8%[11.5 µM].
COc1ccc([C@@H]2CC(=O)c3c(O)cc(O[C@@H]4O[C@H](CO)[C@@H](O)[C@H](O)[C@H]4O[C@@H]4O[C@@H](C)[C@H](O)[C@@H](O)[C@H]4O)cc3O2)cc1 was read as Giardia FBPA inh -0.5%, Cycloheximide cs -3.0 and Shiga inhibitor -6.5.
`O=C1C2C3C=CC(C3)C2C(=O)N1/N=C/c1ccc(-c2ccccc2[N+](=O)[O-])o1` (stereo not drawn) gave Giardia FBPA inh inconclusive, LmPK inhibitor -1.8%, Cycloheximide cs 31.6*, Shiga inhibitor 65.8*, Sm TGR inh -21.9% and TbPYK inhibitor -10.3%.
COc1ccc(C2=NN(C(=O)c3ccccc3)C(c3cccc([N+](=O)[O-])c3)C2)cc1 (stereo not drawn) was read as Giardia FBPA inh -5.8%, LmPK inhibitor 4.3%, Cycloheximide cs -3.4, Shiga inhibitor -1.8, Sm TGR inh 15.4% and TbPYK inhibitor -0.6%.
For CC(=O)Nc1ccc(NC(=O)c2ccccc2C)cc1 the results were Giardia FBPA inh 2.8%, LmPK inhibitor 3.4%, Cycloheximide cs 12.6, Shiga inhibitor 24.2, Sm TGR inh 2.3% and TbPYK inhibitor -1.6%.
Screening COc1ccc(-c2ncc3ccccn23)cc1OC returned Giardia FBPA inh inconclusive, LmPK inhibitor -0.7%, Cycloheximide cs 24.1*, Shiga inhibitor 9.6, Sm TGR inh inconclusive and TbPYK inhibitor 23.6%.
For CC(C)c1ccc(NC(=O)CN2C=NS(=O)(=O)c3ccccc32)cc1 the results were Sm TGR inh -3.2% and TbPYK inhibitor -3.5%.

From PubChem BioAssay
